# Measured values published in PMC7862700, “An all-to-all approach to the identification of sequence-specific readers for epigenetic DNA modifications on cytosine”.
# What was measured:
# Assay in all cases: DAPPL (digital affinity profiling via proximity ligation, sequencing); 10 mM Tris-HCl pH 7.5, 50 mM NaCl, 1 mM DTT, 4% glycerol, room temperature, 30 min; GST-TFs on glutathione beads, 16-mer random dsDNA library, 0.1% formaldehyde crosslink after washing; high values mean tight binding
# [1] = target: T1, FEV (Homo sapiens, UniProt Q99581 1-238); conditions: protein: recombinant; tags: N-terminal GST; dsDNA, one strand shown
# T1 sequence: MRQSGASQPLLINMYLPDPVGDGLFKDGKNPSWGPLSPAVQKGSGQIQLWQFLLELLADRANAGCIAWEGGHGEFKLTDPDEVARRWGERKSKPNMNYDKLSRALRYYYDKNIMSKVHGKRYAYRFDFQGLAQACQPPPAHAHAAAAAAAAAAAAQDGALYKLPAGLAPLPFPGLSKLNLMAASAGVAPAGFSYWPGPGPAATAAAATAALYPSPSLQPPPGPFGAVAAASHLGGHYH
# Summary of the method: (§1)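 Human transcription factors were made in yeast as GST fusions, captured on glutathione beads and barcoded with DNA. With a tag-only sample included, the pool was incubated with 200 nmole of a random double-stranded 16-mer DNA library in Tris/NaCl/DTT/glycerol buffer at room temperature for 30 min, then crosslinked with 0.1% formaldehyde after washing, ligated by proximity, amplified and sequenced. For binding signal, each hexamer's read frequency for a factor is divided by its frequency for the tag-only sample.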
# [2] = target: ETV5 (Homo sapiens, UniProt P41161 1-510); conditions: protein: recombinant; tags: N-terminal GST; dsDNA, one strand shown
# Sequence of ETV5 (P41161 whole entry): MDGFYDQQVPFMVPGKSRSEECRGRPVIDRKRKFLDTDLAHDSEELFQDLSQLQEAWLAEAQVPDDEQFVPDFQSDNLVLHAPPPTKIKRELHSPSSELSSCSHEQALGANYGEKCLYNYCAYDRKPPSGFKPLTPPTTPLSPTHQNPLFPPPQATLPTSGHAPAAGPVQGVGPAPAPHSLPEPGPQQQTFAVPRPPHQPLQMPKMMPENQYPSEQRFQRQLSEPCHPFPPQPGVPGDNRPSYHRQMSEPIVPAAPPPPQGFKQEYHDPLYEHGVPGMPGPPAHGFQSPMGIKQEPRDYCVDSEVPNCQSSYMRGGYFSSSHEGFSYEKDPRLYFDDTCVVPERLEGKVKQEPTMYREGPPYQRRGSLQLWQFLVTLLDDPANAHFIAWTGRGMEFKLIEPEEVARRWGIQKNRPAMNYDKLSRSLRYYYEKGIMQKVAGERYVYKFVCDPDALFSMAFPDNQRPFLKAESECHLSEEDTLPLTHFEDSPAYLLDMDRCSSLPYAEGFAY
# Summary of the method: as §1
# [3] = target: HSF1 (Homo sapiens, UniProt Q00613 1-529); conditions: protein: recombinant; tags: N-terminal GST; chain copies: 3; dsDNA, one strand shown
# Sequence of HSF1 (Q00613 whole entry): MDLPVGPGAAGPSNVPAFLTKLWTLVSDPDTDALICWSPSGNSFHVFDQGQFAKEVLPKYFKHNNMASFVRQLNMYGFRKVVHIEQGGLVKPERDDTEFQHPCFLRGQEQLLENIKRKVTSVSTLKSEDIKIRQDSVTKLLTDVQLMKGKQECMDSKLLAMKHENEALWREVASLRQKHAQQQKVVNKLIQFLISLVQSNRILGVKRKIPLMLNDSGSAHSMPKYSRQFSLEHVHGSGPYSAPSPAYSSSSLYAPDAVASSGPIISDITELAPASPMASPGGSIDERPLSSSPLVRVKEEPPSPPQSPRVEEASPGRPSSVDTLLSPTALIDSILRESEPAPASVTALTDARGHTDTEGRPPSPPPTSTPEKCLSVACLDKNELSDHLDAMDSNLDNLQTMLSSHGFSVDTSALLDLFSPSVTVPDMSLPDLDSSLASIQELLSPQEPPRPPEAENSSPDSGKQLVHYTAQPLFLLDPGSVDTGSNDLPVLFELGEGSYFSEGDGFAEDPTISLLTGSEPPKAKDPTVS
# Summary of the method: as §1
# [4] = target: T2, SPIC (Homo sapiens, UniProt Q8N5J4 1-248); conditions: protein: recombinant; tags: N-terminal GST; dsDNA, one strand shown
# T2 sequence: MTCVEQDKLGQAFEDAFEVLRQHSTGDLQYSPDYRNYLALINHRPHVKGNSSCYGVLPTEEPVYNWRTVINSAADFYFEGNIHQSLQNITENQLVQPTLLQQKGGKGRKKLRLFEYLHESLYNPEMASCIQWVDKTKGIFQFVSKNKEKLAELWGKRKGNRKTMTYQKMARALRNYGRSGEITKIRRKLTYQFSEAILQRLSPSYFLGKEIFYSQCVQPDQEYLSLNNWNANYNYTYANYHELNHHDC
# Summary of the method: as §1
# [5] = target: ELF4 (Homo sapiens, UniProt Q99607 1-663); conditions: protein: recombinant; tags: N-terminal GST; dsDNA, one strand shown
# Sequence of ELF4 (Q99607 whole entry): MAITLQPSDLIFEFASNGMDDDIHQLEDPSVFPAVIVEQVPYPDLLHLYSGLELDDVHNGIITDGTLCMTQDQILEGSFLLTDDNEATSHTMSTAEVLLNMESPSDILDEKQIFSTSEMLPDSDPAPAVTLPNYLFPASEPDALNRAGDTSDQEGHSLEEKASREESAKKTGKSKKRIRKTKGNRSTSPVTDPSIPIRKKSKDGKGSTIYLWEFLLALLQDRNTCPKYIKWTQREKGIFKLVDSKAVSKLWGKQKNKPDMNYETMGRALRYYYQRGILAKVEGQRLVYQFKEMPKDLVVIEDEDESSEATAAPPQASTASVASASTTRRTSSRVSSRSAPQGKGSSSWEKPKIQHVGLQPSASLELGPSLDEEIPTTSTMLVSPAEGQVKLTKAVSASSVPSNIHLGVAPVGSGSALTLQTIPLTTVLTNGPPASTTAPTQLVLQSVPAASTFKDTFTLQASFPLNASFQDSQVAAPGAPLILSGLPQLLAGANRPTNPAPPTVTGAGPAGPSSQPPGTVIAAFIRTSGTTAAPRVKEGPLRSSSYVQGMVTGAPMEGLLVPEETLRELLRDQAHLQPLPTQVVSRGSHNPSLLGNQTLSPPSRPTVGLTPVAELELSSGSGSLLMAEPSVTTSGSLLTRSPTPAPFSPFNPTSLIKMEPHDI
# Summary of the method: as §1
# [6] = target: T3, ELK4 (Homo sapiens, UniProt P28324-2 1-405); conditions: protein: recombinant; tags: N-terminal GST; dsDNA, one strand shown
# T3 sequence: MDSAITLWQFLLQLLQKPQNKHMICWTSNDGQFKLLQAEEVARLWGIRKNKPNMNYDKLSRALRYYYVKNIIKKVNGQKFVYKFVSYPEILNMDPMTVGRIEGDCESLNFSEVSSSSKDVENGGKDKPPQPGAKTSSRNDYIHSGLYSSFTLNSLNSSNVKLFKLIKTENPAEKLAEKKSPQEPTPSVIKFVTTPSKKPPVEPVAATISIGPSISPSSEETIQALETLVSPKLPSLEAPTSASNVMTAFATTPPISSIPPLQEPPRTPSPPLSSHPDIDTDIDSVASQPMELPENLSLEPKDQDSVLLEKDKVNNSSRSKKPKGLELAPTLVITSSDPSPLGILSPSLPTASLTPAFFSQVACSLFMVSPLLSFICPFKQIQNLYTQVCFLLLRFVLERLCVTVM
# Summary of the method: as §1
# [7] = target: T4, ETV2 (Homo sapiens, UniProt O00321 1-342); conditions: protein: recombinant; tags: N-terminal GST; dsDNA, one strand shown
# T4 sequence: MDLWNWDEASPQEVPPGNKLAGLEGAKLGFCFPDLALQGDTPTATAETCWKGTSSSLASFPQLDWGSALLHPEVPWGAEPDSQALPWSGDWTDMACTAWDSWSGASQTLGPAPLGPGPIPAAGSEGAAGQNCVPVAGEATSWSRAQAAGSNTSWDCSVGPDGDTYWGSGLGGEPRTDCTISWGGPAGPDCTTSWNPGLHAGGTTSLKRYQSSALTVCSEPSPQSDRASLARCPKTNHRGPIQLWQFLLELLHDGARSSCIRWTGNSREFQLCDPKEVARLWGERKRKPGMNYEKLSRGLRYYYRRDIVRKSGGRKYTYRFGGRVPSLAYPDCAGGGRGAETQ
# Summary of the method: as §1
# [8] = target: T5, ELF3 (Homo sapiens, UniProt P78545 1-371); conditions: protein: recombinant; tags: N-terminal GST; dsDNA, one strand shown
# T5 sequence: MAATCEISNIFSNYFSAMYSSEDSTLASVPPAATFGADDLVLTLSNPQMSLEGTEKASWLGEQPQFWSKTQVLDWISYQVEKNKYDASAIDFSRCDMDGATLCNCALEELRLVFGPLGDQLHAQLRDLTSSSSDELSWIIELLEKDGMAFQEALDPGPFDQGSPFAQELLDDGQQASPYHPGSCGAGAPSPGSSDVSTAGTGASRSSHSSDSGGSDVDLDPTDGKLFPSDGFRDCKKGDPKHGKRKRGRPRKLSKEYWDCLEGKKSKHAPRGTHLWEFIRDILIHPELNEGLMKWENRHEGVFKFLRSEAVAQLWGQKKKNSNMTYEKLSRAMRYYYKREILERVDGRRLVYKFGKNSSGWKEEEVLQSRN
# Summary of the method: as §1
# [9] = target: CRX (Homo sapiens, UniProt O43186 1-299); conditions: protein: recombinant; tags: N-terminal GST; dsDNA, one strand shown
# Sequence of CRX (O43186 whole entry): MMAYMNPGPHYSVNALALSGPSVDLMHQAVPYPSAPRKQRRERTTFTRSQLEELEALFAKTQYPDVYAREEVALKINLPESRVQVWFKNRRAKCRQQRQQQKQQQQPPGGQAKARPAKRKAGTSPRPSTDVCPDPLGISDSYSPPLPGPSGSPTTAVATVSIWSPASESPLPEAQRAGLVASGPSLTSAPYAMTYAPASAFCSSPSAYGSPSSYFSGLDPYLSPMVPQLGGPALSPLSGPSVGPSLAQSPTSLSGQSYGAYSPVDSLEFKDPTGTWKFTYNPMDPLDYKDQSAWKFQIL
# Summary of the method: as §1
# [10] = target: ETV1 (Homo sapiens, UniProt P50549 1-477); conditions: protein: recombinant; tags: N-terminal GST; dsDNA, one strand shown
# Sequence of ETV1 (P50549 whole entry): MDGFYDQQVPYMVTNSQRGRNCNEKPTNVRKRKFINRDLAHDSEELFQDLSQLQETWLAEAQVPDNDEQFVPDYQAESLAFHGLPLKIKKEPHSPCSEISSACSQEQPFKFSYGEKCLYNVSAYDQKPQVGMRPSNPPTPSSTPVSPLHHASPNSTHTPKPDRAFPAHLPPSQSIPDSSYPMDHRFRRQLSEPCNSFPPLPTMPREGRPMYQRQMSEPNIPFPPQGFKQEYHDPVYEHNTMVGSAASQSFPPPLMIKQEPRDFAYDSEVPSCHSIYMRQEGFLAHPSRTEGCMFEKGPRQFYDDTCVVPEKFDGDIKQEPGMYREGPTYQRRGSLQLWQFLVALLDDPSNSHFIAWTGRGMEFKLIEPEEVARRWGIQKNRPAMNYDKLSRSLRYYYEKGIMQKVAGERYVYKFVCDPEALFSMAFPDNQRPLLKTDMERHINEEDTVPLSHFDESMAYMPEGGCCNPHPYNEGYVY
# Summary of the method: as §1
# [11] = target: T6, ERF (Homo sapiens, UniProt P50548 1-548); conditions: protein: recombinant; tags: N-terminal GST; dsDNA, one strand shown
# T6 sequence: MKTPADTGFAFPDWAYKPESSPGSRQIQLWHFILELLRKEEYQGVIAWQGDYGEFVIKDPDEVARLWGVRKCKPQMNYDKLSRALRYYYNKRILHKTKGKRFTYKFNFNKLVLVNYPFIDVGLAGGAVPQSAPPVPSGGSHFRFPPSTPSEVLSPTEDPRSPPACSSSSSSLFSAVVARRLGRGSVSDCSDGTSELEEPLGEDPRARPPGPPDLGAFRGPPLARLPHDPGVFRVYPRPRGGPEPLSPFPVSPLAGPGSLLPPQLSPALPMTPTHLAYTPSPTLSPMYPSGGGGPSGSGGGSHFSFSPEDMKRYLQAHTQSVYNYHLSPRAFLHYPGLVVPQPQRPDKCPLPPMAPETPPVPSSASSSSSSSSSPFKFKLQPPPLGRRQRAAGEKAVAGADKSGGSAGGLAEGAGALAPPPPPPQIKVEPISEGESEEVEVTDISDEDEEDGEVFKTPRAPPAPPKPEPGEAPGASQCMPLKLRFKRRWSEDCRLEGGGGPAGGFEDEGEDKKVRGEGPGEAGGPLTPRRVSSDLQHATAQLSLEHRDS
# Summary of the method: as §1
# [12] = target: T7, ETV3L (Homo sapiens, UniProt Q6ZN32 1-361); conditions: protein: recombinant; tags: N-terminal GST; dsDNA, one strand shown
# T7 sequence: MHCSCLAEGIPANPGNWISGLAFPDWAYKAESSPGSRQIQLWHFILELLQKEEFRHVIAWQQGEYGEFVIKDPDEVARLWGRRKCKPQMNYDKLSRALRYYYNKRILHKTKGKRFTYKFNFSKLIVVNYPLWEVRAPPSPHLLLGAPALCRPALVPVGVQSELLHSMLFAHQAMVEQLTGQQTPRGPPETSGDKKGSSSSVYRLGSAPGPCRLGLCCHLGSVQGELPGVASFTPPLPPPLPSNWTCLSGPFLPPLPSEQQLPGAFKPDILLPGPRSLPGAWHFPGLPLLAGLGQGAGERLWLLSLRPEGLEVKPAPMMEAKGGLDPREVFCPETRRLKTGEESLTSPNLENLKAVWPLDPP
# Summary of the method: as §1
# [13] = target: T8, ETS2 (Homo sapiens, UniProt P15036 1-469); conditions: protein: recombinant; tags: N-terminal GST; dsDNA, one strand shown
# T8 sequence: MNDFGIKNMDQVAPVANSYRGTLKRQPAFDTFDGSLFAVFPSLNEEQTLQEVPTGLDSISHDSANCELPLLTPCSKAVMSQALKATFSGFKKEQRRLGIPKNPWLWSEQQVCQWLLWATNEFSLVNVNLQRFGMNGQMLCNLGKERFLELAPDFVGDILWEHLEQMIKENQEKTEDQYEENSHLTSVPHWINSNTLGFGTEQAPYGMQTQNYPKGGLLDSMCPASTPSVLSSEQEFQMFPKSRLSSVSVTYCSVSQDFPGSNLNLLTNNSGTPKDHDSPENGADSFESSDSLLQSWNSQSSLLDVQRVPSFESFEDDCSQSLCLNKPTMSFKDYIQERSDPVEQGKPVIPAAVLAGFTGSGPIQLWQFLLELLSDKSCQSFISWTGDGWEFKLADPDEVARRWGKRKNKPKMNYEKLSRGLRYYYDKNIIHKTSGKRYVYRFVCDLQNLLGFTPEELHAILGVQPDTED
# Summary of the method: as §1
# [14] = target: T9, SPDEF (Homo sapiens, UniProt O95238 1-335); conditions: protein: recombinant; tags: N-terminal GST; dsDNA, one strand shown
# T9 sequence: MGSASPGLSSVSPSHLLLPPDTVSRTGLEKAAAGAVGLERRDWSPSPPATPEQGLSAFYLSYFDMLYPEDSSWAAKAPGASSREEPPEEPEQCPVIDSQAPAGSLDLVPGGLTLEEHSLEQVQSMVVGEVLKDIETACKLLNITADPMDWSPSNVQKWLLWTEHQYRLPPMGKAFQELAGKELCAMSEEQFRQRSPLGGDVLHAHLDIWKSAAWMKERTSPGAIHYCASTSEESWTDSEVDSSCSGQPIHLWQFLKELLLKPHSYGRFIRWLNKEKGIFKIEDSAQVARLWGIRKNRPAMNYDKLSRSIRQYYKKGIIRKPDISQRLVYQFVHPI
# Summary of the method: as §1
# [15] = target: T10, ETV7 (Homo sapiens, UniProt Q9Y603 1-341); conditions: protein: recombinant; tags: N-terminal GST; dsDNA, one strand shown
# T10 sequence: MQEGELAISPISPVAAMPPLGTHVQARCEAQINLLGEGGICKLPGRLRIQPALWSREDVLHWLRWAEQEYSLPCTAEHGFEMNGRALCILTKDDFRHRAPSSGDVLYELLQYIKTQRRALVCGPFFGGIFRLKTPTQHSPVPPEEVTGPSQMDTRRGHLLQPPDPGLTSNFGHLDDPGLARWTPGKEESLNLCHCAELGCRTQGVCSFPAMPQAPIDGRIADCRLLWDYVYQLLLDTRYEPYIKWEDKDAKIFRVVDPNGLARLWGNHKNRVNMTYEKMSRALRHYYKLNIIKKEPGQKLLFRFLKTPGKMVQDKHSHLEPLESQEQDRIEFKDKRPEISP
# Summary of the method: as §1
# [16] = target: T11, ELF5 (Homo sapiens, UniProt Q9UKW6-2 1-255); conditions: protein: recombinant; tags: N-terminal GST; dsDNA, one strand shown
# T11 sequence: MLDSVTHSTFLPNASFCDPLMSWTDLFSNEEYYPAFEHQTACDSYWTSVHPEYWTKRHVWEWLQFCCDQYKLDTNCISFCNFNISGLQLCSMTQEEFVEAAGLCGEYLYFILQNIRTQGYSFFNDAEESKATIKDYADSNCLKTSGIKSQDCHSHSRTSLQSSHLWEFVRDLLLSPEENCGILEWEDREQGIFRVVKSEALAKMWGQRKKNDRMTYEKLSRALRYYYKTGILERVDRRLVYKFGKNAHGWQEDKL
# Summary of the method: as §1
# [17] = target: T12, ETV3 (Homo sapiens, UniProt P41162-2 1-143); conditions: protein: recombinant; tags: N-terminal GST; dsDNA, one strand shown
# T12 sequence: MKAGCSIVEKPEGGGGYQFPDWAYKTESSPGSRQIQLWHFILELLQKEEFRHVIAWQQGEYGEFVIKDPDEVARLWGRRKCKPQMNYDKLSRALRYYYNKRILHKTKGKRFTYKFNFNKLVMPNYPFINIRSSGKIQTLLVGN
# Summary of the method: as §1
# [18] = target: ETV6 (Homo sapiens, UniProt P41212 1-452); conditions: protein: recombinant; tags: N-terminal GST; dsDNA, one strand shown
# Sequence of ETV6 (P41212 whole entry): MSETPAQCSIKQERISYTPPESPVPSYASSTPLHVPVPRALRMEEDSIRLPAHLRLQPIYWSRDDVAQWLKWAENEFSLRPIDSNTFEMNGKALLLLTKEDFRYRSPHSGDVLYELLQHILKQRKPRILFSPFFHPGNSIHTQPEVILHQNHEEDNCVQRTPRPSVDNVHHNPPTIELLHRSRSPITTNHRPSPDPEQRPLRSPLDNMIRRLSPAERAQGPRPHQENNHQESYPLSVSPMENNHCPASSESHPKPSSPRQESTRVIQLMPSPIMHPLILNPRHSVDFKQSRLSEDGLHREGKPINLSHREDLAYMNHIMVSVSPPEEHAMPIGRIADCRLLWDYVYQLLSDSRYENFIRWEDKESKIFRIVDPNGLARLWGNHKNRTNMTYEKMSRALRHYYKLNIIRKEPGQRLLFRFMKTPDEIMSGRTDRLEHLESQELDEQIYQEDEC
# Summary of the method: as §1
sequence,measurement,setting,value
CGTATT,binding signal,[1],"1.07 fold enrichment (6-mer frequency, TF over GST control)"
same,binding signal,[2],"1.2 fold enrichment (6-mer frequency, TF over GST control)"
same,binding signal,[3],"1.21 fold enrichment (6-mer frequency, TF over GST control)"
same,binding signal,[4],"1.22 fold enrichment (6-mer frequency, TF over GST control)"
same,binding signal,[5],"1.16 fold enrichment (6-mer frequency, TF over GST control)"
same,binding signal,[6],"1.18 fold enrichment (6-mer frequency, TF over GST control)"
same,binding signal,[7],"1.38 fold enrichment (6-mer frequency, TF over GST control)"
same,binding signal,[8],"1.04 fold enrichment (6-mer frequency, TF over GST control)"
same,binding signal,[9],"1.46 fold enrichment (6-mer frequency, TF over GST control)"
same,binding signal,[10],"1.22 fold enrichment (6-mer frequency, TF over GST control)"
same,binding signal,[11],"1.08 fold enrichment (6-mer frequency, TF over GST control)"
same,binding signal,[12],"1.09 fold enrichment (6-mer frequency, TF over GST control)"
same,binding signal,[13],"1.18 fold enrichment (6-mer frequency, TF over GST control)"
same,binding signal,[14],"1.16 fold enrichment (6-mer frequency, TF over GST control)"
same,binding signal,[15],"1.07 fold enrichment (6-mer frequency, TF over GST control)"
same,binding signal,[16],"1.14 fold enrichment (6-mer frequency, TF over GST control)"
same,binding signal,[17],"1.16 fold enrichment (6-mer frequency, TF over GST control)"
same,binding signal,[18],"1.22 fold enrichment (6-mer frequency, TF over GST control)"
